# Data published in PubChem BioAssay AID1159580 (chemical genetic matrix, 2015).
# Hit rate of the full screen: of about 5,500 compounds, about 2,000 (36%) were called active. Roughly 18% stayed inconclusive and do not appear here. Some of the results follow. Unmarked numbers belong to inactive results. No stated cut-off is given here; in the data, active means normalized growth mostly below about 0.91 (no sharp cut-off); inconclusive means no clear call, values can overlap the other calls; inactive means mostly above about 0.92.
# Assay: chemical genetic growth profiling, strain panel (AID 1159580);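 further: tested at 20 µM; growth read once vehicle control cultures reached saturation at 30 °C; 1 = growth at the plate median or of vehicle wells; lower values mean less growth of the strain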
# Settings: growth OD
smiles,measurement,setting,value
N#Cc1c(Cl)c(Cl)c(Cl)c(C#N)c1Cl,normalized growth,"S. cerevisiae deletion strains, locus YJR075W, strain HOC1, hits give low values",0.999
same,normalized growth,"S. cerevisiae deletion strains, locus YKL009W, strain mrt4, hits give low values",0.976
same,normalized growth,"S. cerevisiae deletion strains, locus YKL068W, hits give low values",0.989
same,normalized growth,"S. cerevisiae deletion strains, locus YKL085W, strain MDH1 (second series), hits give low values",0.989
same,normalized growth,"S. cerevisiae deletion strains, locus YKL085W, strain MDH1, hits give low values",0.989
same,normalized growth,"S. cerevisiae deletion strains, locus YKL160W, strain elf1, hits give low values",0.0734 (active)
same,normalized growth,"S. cerevisiae deletion strains, locus YKL190W, strain CNB1, hits give low values",1.01
same,normalized growth,"S. cerevisiae deletion strains, locus YKR001C, strain vps1, hits give low values",0.983
same,normalized growth,"S. cerevisiae deletion strains, locus YKR026C, strain gcn3, hits give low values",0.0728 (active)
same,normalized growth,"S. cerevisiae deletion strains, locus YKR091W, strain srl3, hits give low values",0.0738 (active)
same,normalized growth,"S. cerevisiae deletion strains, locus YLL001W, strain dnm1, hits give low values",0.0739 (active)
same,normalized growth,"S. cerevisiae deletion strains, locus YLL026W, hits give low values",0.068 (active)
same,normalized growth,"S. cerevisiae deletion strains, locus YLL041C, strain sdh2, hits give low values",0.0683 (active)
same,normalized growth,"S. cerevisiae deletion strains, locus YLR027C, strain aat2, hits give low values",0.072 (active)
same,normalized growth,"S. cerevisiae deletion strains, locus YLR039C, strain RIC1, hits give low values",1
same,normalized growth,"S. cerevisiae deletion strains, locus YLR058C, strain SHM2, hits give low values",0.994
same,normalized growth,"S. cerevisiae deletion strains, locus YLR102C, strain apc9, hits give low values",0.981
same,normalized growth,"S. cerevisiae deletion strains, locus YLR113W, strain HOG1, hits give low values",0.153 (active)
same,normalized growth,"S. cerevisiae deletion strains, locus YLR221C, strain rsa3, hits give low values",0.0754 (active)
same,normalized growth,"S. cerevisiae deletion strains, locus YLR258W, strain gsy2, hits give low values",0.0732 (active)
same,normalized growth,"S. cerevisiae deletion strains, locus YLR262C, strain YPT6 (second series), hits give low values",0.0948 (active)
same,normalized growth,"S. cerevisiae deletion strains, locus YLR262C, strain YPT6, hits give low values",1.02
same,normalized growth,"S. cerevisiae deletion strains, locus YLR268W, strain sec22, hits give low values",0.998
same,normalized growth,"S. cerevisiae deletion strains, locus YLR320W, strain mms22, hits give low values",0.0991 (active)
same,normalized growth,"S. cerevisiae deletion strains, locus YLR330W, strain CHS5, hits give low values",0.996
same,normalized growth,"S. cerevisiae deletion strains, locus YLR342W, strain FKS1 (second series), hits give low values",0.993
same,normalized growth,"S. cerevisiae deletion strains, locus YLR342W, strain FKS1, hits give low values",0.0799 (active)
same,normalized growth,"S. cerevisiae deletion strains, locus YLR357W, strain rsc2, hits give low values",0.146 (active)
same,normalized growth,"S. cerevisiae deletion strains, locus YLR370C, strain arc18, hits give low values",0.0758 (active)
same,normalized growth,"S. cerevisiae deletion strains, locus YLR371W, strain rom2, hits give low values",0.975
same,normalized growth,"S. cerevisiae deletion strains, locus YLR384C, strain iki3, hits give low values",0.0759 (active)
same,normalized growth,"S. cerevisiae deletion strains, locus YLR418C, strain cdc73, hits give low values",0.995
same,normalized growth,"S. cerevisiae deletion strains, locus YML016C, strain PPZ1, hits give low values",0.998
same,normalized growth,"S. cerevisiae deletion strains, locus YML032C, strain rad52, hits give low values",0.968
same,normalized growth,"S. cerevisiae deletion strains, locus YML120C, strain ndi1, hits give low values",0.0696 (active)
same,normalized growth,"S. cerevisiae deletion strains, locus YML124C, strain tub3, hits give low values",0.984
same,normalized growth,"S. cerevisiae deletion strains, locus YMR058W, strain fet3, hits give low values",0.074 (active)
same,normalized growth,"S. cerevisiae deletion strains, locus YMR078C, strain ctf18, hits give low values",0.969
same,normalized growth,"S. cerevisiae deletion strains, locus YMR125W, strain sto1, hits give low values",0.0959 (active)
same,normalized growth,"S. cerevisiae deletion strains, locus YMR129W, hits give low values",0.0707 (active)
same,normalized growth,"S. cerevisiae deletion strains, locus YMR205C, strain PFK2, hits give low values",0.111 (active)
same,normalized growth,"S. cerevisiae deletion strains, locus YMR223W, strain ubp8, hits give low values",0.975
same,normalized growth,"S. cerevisiae deletion strains, locus YMR231W, strain pep5, hits give low values",0.0788 (active)
same,normalized growth,"S. cerevisiae deletion strains, locus YMR263W, strain SAP30, hits give low values",1
same,normalized growth,"S. cerevisiae deletion strains, locus YMR307W, strain GAS1, hits give low values",0.902
same,normalized growth,"S. cerevisiae deletion strains, locus YNL067W, strain RPL9B, hits give low values",1
same,normalized growth,"S. cerevisiae deletion strains, locus YNL071W, strain lat1, hits give low values",0.0711 (active)
same,normalized growth,"S. cerevisiae deletion strains, locus YNL128W, strain TEP1, hits give low values",0.997
same,normalized growth,"S. cerevisiae deletion strains, locus YNL153C, strain GIM3, hits give low values",1.01
same,normalized growth,"S. cerevisiae deletion strains, locus YNL183C, strain NPR1, hits give low values",-0.00756 (active)
same,normalized growth,"S. cerevisiae deletion strains, locus YNL209W, strain ssb2, hits give low values",0.0719 (active)
same,normalized growth,"S. cerevisiae deletion strains, locus YNL233W, strain BNI4, hits give low values",1
same,normalized growth,"S. cerevisiae deletion strains, locus YNL248C, strain rpa49, hits give low values",0.0922 (active)
same,normalized growth,"S. cerevisiae deletion strains, locus YNL250W, strain rad50, hits give low values",0.98
same,normalized growth,"S. cerevisiae deletion strains, locus YNL271C, strain bni1, hits give low values",0.974
same,normalized growth,"S. cerevisiae deletion strains, locus YNL298W, strain CLA4, hits give low values",0.971
same,normalized growth,"S. cerevisiae deletion strains, locus YNL307C, strain MCK1, hits give low values",0.981
same,normalized growth,"S. cerevisiae deletion strains, locus YNL322C, strain KRE1 (second series), hits give low values",0.0768 (active)
same,normalized growth,"S. cerevisiae deletion strains, locus YNL322C, strain KRE1, hits give low values",0.997
same,normalized growth,"S. cerevisiae deletion strains, locus YNR049C, strain mso1, hits give low values",0.0681 (active)
same,normalized growth,"S. cerevisiae deletion strains, locus YNR052C, strain pop2, hits give low values",0.978
same,normalized growth,"S. cerevisiae deletion strains, locus YOL006C, strain TOP1, hits give low values",1.01
same,normalized growth,"S. cerevisiae deletion strains, locus YOL012C, strain htz1",1.56
same,normalized growth,"S. cerevisiae deletion strains, locus YOL147C, strain pex11, hits give low values",0.989
same,normalized growth,"S. cerevisiae deletion strains, locus YOR001W, strain rrp6, hits give low values",0.0917 (active)
same,normalized growth,"S. cerevisiae deletion strains, locus YOR061W, strain CKA2, hits give low values",1.01
same,normalized growth,"S. cerevisiae deletion strains, locus YOR069W, strain VPS5, hits give low values",0.999
same,normalized growth,"S. cerevisiae deletion strains, locus YOR070C, strain gyp1, hits give low values",0.0717 (active)
same,normalized growth,"S. cerevisiae deletion strains, locus YOR080W, strain dia2, hits give low values",0.0799 (active)
same,normalized growth,"S. cerevisiae deletion strains, locus YOR083W, strain WHI5, hits give low values",0.0798 (active)
same,normalized growth,"S. cerevisiae deletion strains, locus YOR106W, strain vam3, hits give low values",0.0853 (active)
same,normalized growth,"S. cerevisiae deletion strains, locus YOR136W, strain idh2, hits give low values",0.977
same,normalized growth,"S. cerevisiae deletion strains, locus YOR144C, strain elg1, hits give low values",0.981
same,normalized growth,"S. cerevisiae deletion strains, locus YOR184W, strain ser1, hits give low values",0.965
same,normalized growth,"S. cerevisiae deletion strains, locus YOR231W, strain MKK1, hits give low values",0.13 (active)
same,normalized growth,"S. cerevisiae deletion strains, locus YOR265W, strain rbl2, hits give low values",0.0688 (active)
same,normalized growth,"S. cerevisiae deletion strains, locus YOR270C, strain vph1, hits give low values",0.122 (active)
same,normalized growth,"S. cerevisiae deletion strains, locus YOR290C, strain snf2, hits give low values",0.0764 (active)
same,normalized growth,"S. cerevisiae deletion strains, locus YOR316C, strain cot1, hits give low values",0.984
same,normalized growth,"S. cerevisiae deletion strains, locus YPL051W, strain arl3, hits give low values",0.0808 (active)
same,normalized growth,"S. cerevisiae deletion strains, locus YPL055C, strain LGE1, hits give low values",1.01
same,normalized growth,"S. cerevisiae deletion strains, locus YPL078C, strain atp4, hits give low values",0.081 (active)
same,normalized growth,"S. cerevisiae deletion strains, locus YPL106C, strain sse1, hits give low values",0.126 (active)
same,normalized growth,"S. cerevisiae deletion strains, locus YPL240C, strain hsp82, hits give low values",0.0722 (active)
same,normalized growth,"S. cerevisiae deletion strains, locus YPL241C, strain CIN2, hits give low values",1
same,normalized growth,"S. cerevisiae deletion strains, locus YPL256C, strain CLN2, hits give low values",0.186 (active)
same,normalized growth,"S. cerevisiae deletion strains, locus YPR119W, strain clb2, hits give low values",0.985
same,normalized growth,"S. cerevisiae deletion strains, locus YPR141C, strain kar3, hits give low values",0.978
same,normalized growth,"S. cerevisiae deletion strains, locus YPR163C, strain tif3, hits give low values",0.98
same,normalized growth,"S. cerevisiae deletion strains, locus YPR167C, strain met16, hits give low values",0.989
same,normalized growth,"S. cerevisiae deletion strains, strain wtn01, hits give low values",0.99
same,normalized growth,"S. cerevisiae strains, strain wild type, hits give low values",0.997
